697 NFkB inh = lowers PMA/ionomycin-induced NF-kB signal in 697 B cells; inhibition, % at 4 µM; 697 B-cell NF-kB luciferase reporter, 16 h; hit rate 0.33% among 330,000; in the data active = inhibition above about 35%
TMEM16A act = activators or potentiators of mouse TMEM16A chloride channel; HEK293 TMEM16A/YFP-H148Q/I152L, iodide quench fluorescence; stronger effect = lower value; B-score at 10 µM; hit rate 0.3% among 340,000;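 active = fluorescence-ratio B-score plate-corrected deviation score at least 3 library SD below zero, with starting fluorescence score within 5 deviations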;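 note: channel opened by trigger with iodide after compound preincubation; score built on the fluorescence ratio of max minus min over baseline; more negative score means more quench and so TMEM16A activation or potentiation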
ANO1 block = blocks the mouse calcium-activated chloride channel TMEM16A; Q8BHY3; HEK293 TMEM16A/YFP iodide influx fluorescence, ionomycin; normalized B-score (activity score, 25-100; higher = stronger inhibition) at 10 µM; hit rate 1.2% among 310,000; AID 588511;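 active = ratio plate-corrected score three or more library SD toward inhibition, starting fluorescence score within five deviations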;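 note: score derived from kinetic fluorescence span divided by baseline fluorescence per well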
aSyn UTR inh = 5' untranslated region of α-synuclein, MLPCN primary screen | alpha-synuclein 5'UTR reporter, inhibitor activity | inhibition, % (tested at 7.5 µM) | hit rate 0.82% among 300,000; in the data active = inhibition above about 60%;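 note: H4 neuroglioblastoma cells stably carrying SNCA 5'UTR luciferase fusion; 0% = DMSO wells and 100% = positive control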
Jurkat NFkB inh = lowers PMA/ionomycin-induced NF-kB signal in Jurkat cells. PMA/ionomycin-induced NF-kB luciferase reporter, luminescence. inhibition, % at 4 µM. hit rate 0.53% among 330,000; in the data active = inhibition above about 50%
KLF5 inhibitor = inhibitors of KLF5 expression. DLD-1 KLF5 promoter-luciferase reporter, luminescence. inhibition, % at 5 µM. hit rate 0.23% among 290,000. AID 1700;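 active = inhibition above a per-plate limit of that plate's mean compound inhibition plus 3 SD, cut at about 60% in these data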;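 note: 0% = DMSO wells and 100% = LY294002 at 200 µM; higher means less KLF5 promoter-driven luciferase light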
TMEM16A reconf = re-confirmation of mouse TMEM16A chloride channel inhibitors; shares compounds with ANO1 block; HEK293 TMEM16A/YFP-H148Q, iodide quench fluorescence; ionomycin added to raise cell calcium; inhibition, % at 10 µM; hit rate 39% among 2,300; AID 652189;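 active = mean duplicate percent inhibition, scaled so buffer wells are 0 and the reference blocker 100, over three buffer SD above buffer mean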
TMEM16A Ca cntr = calcium mobilization counter-screen hit for TMEM16A inhibitor series. shares compounds with ANO1 block. TMEM16A/YFP HEK293, Fluo4 calcium mobilization. calcium response (% of ionomycin), % at 10 µM. hit rate 2% among 2,300;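 active = duplicate-averaged calcium signal over 20% of the ionomycin maximum, relative to buffer baseline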;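 note: each well's signal is peak minus trough fluorescence divided by its pre-addition baseline; 0% = buffer wells and 100% = ionomycin wells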
Parental YFP cnt = counter-screen for TMEM16A inhibitors: effect in parental YFP-HEK293 cells. shares compounds with ANO1 block. iodide YFP quench, ionomycin. YFP ratio F(max-min)/F0 at 10 µM. 2,300 tested, under 10 active. AID 652233;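 active = yellow fluorescent protein signal ratio exceeding the buffer control mean by over 5 SD of those controls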;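 note: ratio is mean of duplicate wells from kinetic YFP trace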
ClC-1 inh = blocks the rat ClC-1 voltage-dependent chloride channel; shares compounds with ANO1 block; CHO ClC-1-YFP, iodide influx fluorescence quench; iodide control reads 0, buffer control 100; ratio percent, % at 10 µM; 2,300 tested, under 10 active;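 active = duplicate-mean ratio percent above the mean of iodide-only control wells, which defines zero, plus 5 of their SD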;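 note: higher percent means stronger block of ClC-1 iodide influx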
Target sequence (P35524 whole entry, looked up): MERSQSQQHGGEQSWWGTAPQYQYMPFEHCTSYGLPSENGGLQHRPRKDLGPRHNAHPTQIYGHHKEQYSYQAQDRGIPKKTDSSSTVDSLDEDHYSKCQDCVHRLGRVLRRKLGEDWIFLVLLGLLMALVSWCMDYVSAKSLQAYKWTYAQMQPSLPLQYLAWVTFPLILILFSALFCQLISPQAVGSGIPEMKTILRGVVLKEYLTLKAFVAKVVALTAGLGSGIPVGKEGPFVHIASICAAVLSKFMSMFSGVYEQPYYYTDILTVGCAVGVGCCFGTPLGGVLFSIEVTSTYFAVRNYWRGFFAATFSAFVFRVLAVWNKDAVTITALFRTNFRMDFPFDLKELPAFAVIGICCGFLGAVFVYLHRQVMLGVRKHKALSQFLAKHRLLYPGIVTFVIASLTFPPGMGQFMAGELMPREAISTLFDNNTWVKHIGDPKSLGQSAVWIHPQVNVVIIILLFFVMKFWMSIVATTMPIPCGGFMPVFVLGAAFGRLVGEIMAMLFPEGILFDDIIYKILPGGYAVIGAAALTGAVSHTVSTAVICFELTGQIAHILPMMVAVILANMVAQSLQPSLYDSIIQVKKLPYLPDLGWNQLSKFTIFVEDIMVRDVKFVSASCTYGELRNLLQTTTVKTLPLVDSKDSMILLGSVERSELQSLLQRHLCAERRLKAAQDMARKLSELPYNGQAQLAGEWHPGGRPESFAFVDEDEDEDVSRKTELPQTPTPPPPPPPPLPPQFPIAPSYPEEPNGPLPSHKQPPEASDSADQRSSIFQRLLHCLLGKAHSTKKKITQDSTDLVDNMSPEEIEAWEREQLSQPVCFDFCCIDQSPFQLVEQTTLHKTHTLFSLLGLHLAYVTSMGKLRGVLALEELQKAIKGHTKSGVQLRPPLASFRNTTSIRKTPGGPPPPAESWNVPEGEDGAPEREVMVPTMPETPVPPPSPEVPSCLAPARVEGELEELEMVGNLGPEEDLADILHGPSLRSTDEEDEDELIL
The depositor's hits bear a star; i = inactive; · = no result shown. Rows were chosen to be rich in hits. Some 2.5% of all compounds tested hit in one or more screens of this group.

SMILES	697 NFkB inh	TMEM16A act	ANO1 block	aSyn UTR inh	Jurkat NFkB inh	KLF5 inhibitor	TMEM16A reconf	TMEM16A Ca cntr	Parental YFP cnt	ClC-1 inh
Cc1cc(C)n2nc(SCC(=O)NC3CCCCC3C)nc2n1 (configuration not stated)	·	i	i	-4	·	-21	·	·	·	·
Cc1cc(OCC(=O)Nc2ccncc2)ccc1Br	-1	i	100*	19	4	-18	i	i	-1.1	-12
CCCC1(c2ccsc2)NC(=O)NC1=O (configuration not stated)	·	i	·	·	·	·	·	·	·	·
COc1ccccc1CN=Cc1[nH]c2ccc(Br)c(Cl)c2c1O	3	i	i	-29	-2	-24	16%*	i	-0.9	-8
C=CCNC(=O)c1onc(CSc2ccc(C(C)C)cc2)c1C(=O)O	5	i	25*	2	11	-29	i	i	-1	-16
Cc1ccc(C)c(N2CCN(S(=O)(=O)c3csc(C(N)=O)c3)CC2)c1	-41	i	25*	0	-1	-4	i	i	-0.88	0
Cc1ccccc1C(=O)NNC(=O)C1CC(=O)N(Cc2ccccc2)C1 (configuration not stated)	21	i	i	3	-4	·	·	·	·	·
CC(Oc1cccc(Cl)c1)C(=O)Nc1ccc(N2CCOCC2)cc1N1CCOCC1 (configuration not stated)	-5	i	25*	2	12	·	i	i	-1	-8
CCN(c1ccc(OC)cc1)S(=O)(=O)c1ccc(-c2cc(C)no2)s1	-8	i	i	-47	31	-18	·	·	·	·
C[C@]12CC[C@H]3[C@@H](CCC4=CC(=O)CC[C@@]43C)[C@@H]1CC[C@@H]2C(=O)CO	-5	i	i	-5	-11	-41	·	·	·	·
Cc1nnc(SCc2cnc(-c3ccc(C(C)C)cc3)s2)n1C	-84	i	100*	·	-57	-30	24%*	i	-0.93	4
COc1cc(NC(=O)c2cc3ccccc3cc2OC)ccc1NC(=O)c1cccs1	28	i	i	-1	3	-17	·	·	·	·
COc1cc(C(=O)ON=C2C(C)=CC(=O)C=C2C)cc(OC)c1OC	2	i	100*	22	-1	-29	i	i	-0.94	0
COc1ccc(CCNC(=O)CN2C(=O)NC3(CCOc4ccccc43)C2=O)cc1 (configuration not stated)	11	i	·	·	14	·	·	·	·	·
CCOC(=O)c1ccc(NC(=O)c2c(C)[nH]c(C(=O)OCC)c2C)cc1	15	i	i	33	2	-34	·	·	·	·
CCOC(=O)c1ccccc1NC(=O)CSc1nnnn1C1CCCCC1	-11	i	100*	41	-1	20	i	i	-0.96	-2
CCOc1ccccc1N(CC)C(=O)c1nn(C)c2c1CSc1ccccc1-2	7	i	i	14	-16	5	·	·	·	·
Cc1cccc(C(C)C)c1NC(=O)C(C)OC(=O)Cn1cnc2c1c(=O)n(C)c(=O)n2C (configuration not stated)	2	i	i	-12	-9	·	·	·	·	·
CCc1ccc(S(=O)(=O)/N=C2\C=C(Nc3ccc(C(=O)O)cc3)C(=O)c3ccccc32)cc1	-14	i	100*	14	-28	-15	23%*	i	-0.77	-8
CNC(=S)N1N=C(c2ccc(OC)cc2)CC1c1ccccc1Cl (configuration not stated)	0	i	25*	3	-1	-35	45%*	i	-0.9	-6
COC(CNC(=O)CSCc1nc(-c2ccc(SC)cc2)oc1C)OC	11	i	i	-9	13	-30	·	·	·	·
CCC(C)(C)n1nnnc1C(c1ccccc1F)N1CCN(C(=O)c2ccco2)CC1 (configuration not stated)	1	i	i	7	-8	-6	·	·	·	·
CCc1cc(C(=O)COc2ccccc2F)c(O)cc1O	6	i	100*	-50	12	-27	47%*	i	-1.1	-12
CCSC(=S)c1c(C)[nH]n(-c2ccccc2)c1=O	-3	i	100*	18	-6	-16	29%*	i	-0.75	-8
Cc1csc2c(N3CCN(C(=O)Nc4ccc(Cl)c(Cl)c4)CC3)ncnc12	1	i	25*	0	31	-14	29%*	i	-0.8	-20
SMILES	697 NFkB inh	TMEM16A act	ANO1 block	aSyn UTR inh	Jurkat NFkB inh	KLF5 inhibitor	TMEM16A reconf	TMEM16A Ca cntr	Parental YFP cnt	ClC-1 inh
Cc1oncc1-c1csc(-c2ccccc2Cl)n1	-8	i	i	13	-4	-21	·	·	·	·
CCOC(=O)c1ccc(NC(=O)CCc2nc(-c3ccccc3Cl)no2)cc1	-7	i	100*	18	-1	-13	38%*	i	-1.1	-28
Cc1ccc(S(=O)(=O)NCCC(=O)OCC(=O)NCCc2ccccc2)cc1C	8	i	i	-10	-1	·	·	·	·	·
O=C(Nc1ccc(Nc2ccccc2)cc1)c1ccc(Cl)cc1	-15	i	i	-47	-18	·	·	·	·	·
CCn1c(=O)c(C(=O)NNC(=O)c2ccccc2F)c(O)c2ccccc21	2	i	25*	-1	8	-5	22%*	48%*	-1.2	-6
S=C(NCc1ccc(Cl)cc1)Nc1ccc(Cl)cc1Cl	-3	i	i	9	9	-47	·	·	·	·
Clc1ccc(-c2nc(N3CCCCC3)nc3ccccc23)cc1	0	i	i	13	-1	-13	·	·	·	·
COc1cccc(NC(=O)COC(=O)c2ccccc2C(=O)N(C)c2ccccc2)c1	10	i	·	·	-2	·	·	·	·	·
O=C(CSc1ccc(Cl)cc1)N/N=C/c1ccc([N+](=O)[O-])o1	7	i	i	-26	-14	-11	·	·	·	·
CC(C(=O)N1CCCC1)N(c1ccccc1)S(C)(=O)=O (configuration not stated)	2	i	i	1	-1	-30	·	·	·	·

Screening data from PubChem.
